Shown is part of a subset that was picked to be rich in hits.
Tgondii IFNg: T. gondii growth inhibition with IFN-gamma, primary screen, cell-based. AID 1259416, 2018. Toxoplasma gondii growth in IFN-gamma-treated host cells; active compounds read low. activity change, negative = inhibition, % (no concentration beside the values). 3.8% of 69,000 active; in the data active means activity change below about -70%, passing the limit was not always enough;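 further: host cells are HeLa cells infected with Toxoplasma gondii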
* hit, by the source's call; ! = a repeat was not active.

SMILES | Tgondii IFNg
COc1ccc(N(C(=O)c2ccc(NC(C)=O)cc2)C2(C(=O)NCc3ccccc3)CCN(C(C)=O)CC2)cc1 | 58
CC(=O)N1CCOC(Cc2cccc(C(F)(F)F)c2)C1 (stereo unspecified) | -3
Cc1c(CN(C)c2ccc(-c3nccn3C)nn2)[nH]c2ccccc12 | -96*
Cc1cc(C)cc(-n2ccnc2-c2cnc(N(C)C)nc2)c1 | 12
COc1ccccc1-c1nc(Cc2noc(-c3ccccc3)n2)c(C)o1 | 116
COC[C@H]1CN(C)C[C@]12CCN(C(=O)CC1Cc3ccccc3C1)C2 | -2
CCOc1ccc(C2c3[nH]c4ccccc4c3CCN2C(=O)c2cc(OC)c(OC)c(OC)c2)cc1 (stereo unspecified) | 247
O=C(N(c1ccccc1)c1ccc(F)cc1)C12CC3CC(CC(C3)C1)C2 | -83*
Cc1ccc(C)c(NC(=O)N2CCC3(CC2)Nc2cc(C)ccc2-n2cccc23)c1 | -54
COc1ccc(-c2cc(-c3ccccc3)nc(N)c2C#N)cc1OC | 19
COc1ccc(/C=C/C(=O)N2CCc3c(cnc(C)c3CNC(=O)CN3CCCCC3)C2)cc1 | 6
Cc1ccc2nc(COCC(=O)Nc3ncc(Cc4ccccc4)s3)[nH]c2c1 | 12
O=C(c1ccccc1)N1CCc2c([nH]c3ccccc23)C1c1cccnc1 (stereo unspecified) | 85
CCOc1cccc(C(=O)Nc2ccc(N3CCN(C(=O)c4ccco4)CC3)cc2)c1 | -86*
CC(C)N(C)Cc1cnc2n1CCN(CC1CCOCC1)C2C (stereo unspecified) | -4
CCn1cc(Cn2ccnc2-c2cccc(Cn3cccn3)c2)cn1 | 4
CCc1ccccc1NC(=O)c1nnn(Cc2nc(-c3cc(Br)ccc3OC)oc2C)c1C | 55
COc1ccc(-c2nc(CN3C(=O)C(O)(c4ccc(C)cc4)c4ccccc43)c(C)o2)cc1 (stereo unspecified) | -124*
CCS(=O)(=O)N1CCC(O)(CN2CC3(CCCCC3)CC2=O)CC1 | 66
O=C(Nc1ccccc1)Nc1nc(=O)c2ccccc2s1 | 143
CCN1c2cc(C)ccc2-n2cccc2C12CCN(C(=O)Nc1cc(OC)ccc1OC)CC2 | -111*
COc1ccc(CN(C)C[C@@H]2OCCCC[C@@H](C)Oc3ccc(NC(=O)C4CCCCC4)cc3C(=O)N([C@H](C)CO)C[C@@H]2C)cc1 | 161
CCc1c(C)nc2cc(C3C=CCN3C(=O)C(C)(C)C)[nH]n2c1=O (stereo unspecified) | 4
O=C(c1ccccc1)N1CCc2c([nH]c3ccccc23)C1c1ccc(Cl)cc1 (stereo unspecified) | -99*
CCc1ccc(S(=O)(=O)N2Cc3c(CN4CCCCC4)nn(C)c3C2)cc1 | 3
SMILES | Tgondii IFNg
CCCNC(=O)N(C)C[C@@H]1Oc2cc(C#C[C@@H](C)O)ccc2S(=O)(=O)N([C@@H](C)CO)C[C@@H]1C | -55
Cc1ccc2[nH]c(=O)c(-c3nc(-c4ccccc4C)no3)c(O)c2c1 | 63
Cc1ccc(S(=O)(=O)Nc2ccc3c(c2)C(=O)N([C@H](C)CO)C[C@H](C)[C@H](CN(C)S(=O)(=O)c2cccs2)OCCCC[C@H](C)O3)cc1 | -121*
COCCc1ncc(CN(Cc2ccncc2)Cc2ccc3c(c2)OCO3)cn1 | -71*
COC(=O)c1c(NCc2ccccc2F)c2cccc(Cl)c2[nH]c1=O | -38
Cc1ccc(S(=O)(=O)Nc2ccc3c(c2)C(=O)N([C@@H](C)CO)C[C@H](C)[C@@H](CN(C)S(=O)(=O)c2cccs2)OCCCC[C@H](C)O3)cc1 | -99*
CCN(CC)c1ncnc2c1cnn2CC(=O)Nc1ccc(OC)cc1 | 89
Cc1cc(C)n(CCCN(C)S(=O)(=O)N2CCC(C)CC2)n1 | -1
CCN1c2cc(C)ccc2-n2cccc2C12CCN(C(=O)Nc1ccc(F)cc1F)CC2 | -21
Cc1ccc(-c2nc3c(s2)CN(S(=O)(=O)c2ccccc2Cl)CC3)cc1 | -56
CCc1[nH]c2ccc(CNC(=O)c3ccc4[nH]c(=O)[nH]c4c3)cc2c1C | 4
CC(C)CCNC(=O)c1cnc(-c2noc3cc(NCC4CC4)ccc23)s1 | -48
Cc1cc(C)n(Cc2c(-c3cc(=O)n4[nH]c(-c5cccs5)c(C)c4n3)noc2C)n1 | -66
COC(=O)c1cccc(C2CC(=O)Nc3cc(O)c(C)cc32)n1 (stereo unspecified) | -81*
COC(=O)C1(C)CCN(c2nc(-c3cccnc3)nc3c2cnn3C)CC1 | -41
FC(F)(F)c1ccc(N2CCN(Cc3cc(Cl)cc4c3OCOC4)CC2)nc1 | -85*
CCC1C=CCC(C(=O)O)C1C(=O)Nc1ccc(C(=O)N2CCOCC2)cc1 (stereo unspecified) | -10
CCN(CC)C(=O)Oc1ccnc2cc(Cl)ccc12 | -40
Cc1cc(C)c2c(=O)n(Cc3nc(-c4ccc(Cl)cc4)oc3C)c(=O)n(-c3ccccc3)c2n1 | 0
COc1cccc(CNC2=NCCOc3ccccc32)c1 | 18
CN(C)CCN(CCCc1ccccc1)Cc1ccncc1 | 0
O=c1[nH]nc(C2CCCN(S(=O)(=O)N3CCCC3)C2)n1-c1ccccc1 (stereo unspecified) | -12
COC(=O)c1cc(C)nc2c1c(=O)nc(SCc1nc(-c3ccc(OC)cc3)oc1C)n2C1CC1 | 48
Cn1ccc2c(-c3ccc(C(=O)O)cn3)ccnc21 | 12
Cc1[nH]cnc1-c1nccn1CCc1c(C)n2c3c(cccc13)CCC2 | 10
SMILES | Tgondii IFNg
COc1ccccc1/C=C/CN1CC2CCCN2C[C@H]1C (stereo partly specified) | -79*
C[C@@H]1CN([C@@H](C)CO)C(=O)c2cccc(NS(C)(=O)=O)c2O[C@H]1CN(C)Cc1ccc(-c2ccccc2)cc1 | -23
CNC(=O)c1ccccc1Sc1ccc2c(/C=C/c3ccccn3)n[nH]c2c1 | -75*!
CC1(C)CC[C@]2(C(=O)O)CC[C@]3(C)C(=CCC4[C@@]5(C)CC[C@H](O)[C@@](C)(CO)C5CC[C@]43C)C2C1 (stereo partly specified) | 7
CN(C)CCOCc1nnn2c1CN(CC1CCOCC1)CCC2 | 78
CN1CCN(CCC2CCCCN2)CC1 (stereo unspecified) | 17
Cn1cc(CN(Cc2ccc(Cl)cc2F)C2CC2)cn1 | 1
CCCn1ncc(C(=O)NCc2ccc(-c3noc(C)n3)cc2)c1C | -14
COc1ccc(-c2nc(CN(c3ccccc3)S(=O)(=O)c3cccs3)c(C)o2)cc1OC | -40
CCN1C(=O)CCc2cc(NS(=O)(=O)c3ccc(Cl)c(Cl)c3)ccc21 | -100*
Cc1cccc(C)c1NC(=O)Cn1ncc2c(N3CCCC3)ncnc21 | -38
Cc1cc(C)cc(NC(=O)N2CCC3(CC2)CC(=O)c2ccccc2O3)c1 | 72
CCOC(=O)c1nc(Nc2ccc(OC)c(Cl)c2)c2ccccc2n1 | -77*
O=C(NCCc1ccccn1)Nc1nnc(-c2ccc(F)cc2)s1 | -5
COC(=O)CCn1cc(CN2CCCN(c3ccc(F)cc3)CC2)cn1 | 11
CC(=O)c1cccc(CN2CCCC(O)(CO)CC2)c1 (stereo unspecified) | 1
Cc1sc2ncn3c(SCC(=O)NCc4ccccc4)nnc3c2c1C | -13
Cc1ccc(C(=O)N2CCn3nnc(COCc4cccnc4)c3C2)cc1F | 5
CC(=O)N1CCO[C@H]2CN(S(=O)(=O)c3cccnc3)C[C@@H]2C1 | 230
CC(C)(C)NC(=O)c1cc(-c2ccn(C3CCCC3)n2)n2ccccc12 | 63
CCOC(=O)c1nc(NCCc2c[nH]c3ccc(C)cc23)c2c(C)noc2n1 | 14
CCn1c(-c2cc(NC(=O)c3cccnc3)n[nH]2)cc2ccccc21 | -105*
CCN(CC)c1ncnc2c1cnn2CC(=O)NCc1ccc(C)o1 | 42
COCCOC(=O)C1=C(C)NC(C)=C(C(=O)OC(C)C)C1c1cccc([N+](=O)[O-])c1 (stereo unspecified) | 7
